Experimental findings from PubChem BioAssay (NCI) are described below.

Test systems include NCI-H226 lung; HOP-62 NSCLC; NCI-H460 lung; HOP-92 NSCLC; NCI-H522 lung; A549/ATCC NSCLC; 786-0 renal; COLO 205 colon; NCI-H322M lung.
Holding throughout (assay): NCI-60 one-dose screen, 48 h (100 = growth as untreated, 0 = no growth, -100 = all killed)
Holding throughout (settings): 10 µM

SMILES strings stand for the structures. About 83,000 compounds went through this panel and 20% of them were active in at least one assay; those are over-represented in the sample as a whole.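 Assay: single dose, 48 h. Readout: percent growth (0 = no net growth; negative = cell death). Active: <10.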 A number with no mark means an inactive call. Activity calls are given as the source filed them.

As for `CS(=O)(=O)c1nccc(-c2c(-c3cccc(OCCN4CCOCC4)c3)nc3sccn23)n1`, the growth in the assay on NCI-H226 lung was 83.9%; in the assay on HOP-62 NSCLC it was 76.9%; with NCI-H460 lung, 101%; in the assay on HOP-92 NSCLC, 27.9%; in the assay on NCI-H522 lung, -63.3% (active); with A549/ATCC NSCLC, 94.5%. Also, the figures for the growth with 786-0 renal and in the assay with COLO 205 colon were 90.6% and 97.9%, respectively.
Take `COc1ccc(-c2n[nH]nc2-c2cc(OC)c(OC)c(OC)c2)cc1`: the growth with NCI-H226 lung was 63.2%; with HOP-62 NSCLC it was 46.2%; in the assay on NCI-H460 lung, 2.7% (active); with HOP-92 NSCLC, -1.89% (active); with NCI-H522 lung, -24.5% (active); in the assay with A549/ATCC NSCLC it was 20.4%. In addition, the growth with 786-0 renal was 16.9%; in the assay with COLO 205 colon, -18.5% (active).
As to `CCN(CC)CCCOc1cccc2c1C(=O)c1cccc(OCCCN(CC)CC)c1C2=O`, the growth in the assay with NCI-H226 lung is 42.8%; in the assay with HOP-62 NSCLC it was 48.1%; with NCI-H460 lung, 16.5%; in the assay with HOP-92 NSCLC, 21.2%; in the assay with NCI-H522 lung it was 43.8%; in the assay on A549/ATCC NSCLC, 22.3%. Also, the growth is 40.8% with 786-0 renal and -12% (active) with COLO 205 colon.
Consider `COc1ccc(Cl)cc1Nc1nc(C(F)(F)F)ccc1C(=O)N/N=C/c1cc(OC)c(OC)c(OC)c1`, for which the growth in the assay with NCI-H226 lung is 30.7%; with NCI-H322M lung, 8.92% (active); in the assay on NCI-H460 lung, 21.4%; with HOP-92 NSCLC, -12% (active); in the assay on A549/ATCC NSCLC, 59.4%; with COLO 205 colon, 12.8%.
As for `CC(C)(C)c1ccc(S(=O)(=O)Oc2ccc(NC(=O)C3CCCCC3)cc2)cc1`, the growth with NCI-H226 lung is 45.4%; in the assay on HOP-62 NSCLC it was 88.7%; with NCI-H460 lung, 44.2%; in the assay with HOP-92 NSCLC, 39.6%; in the assay with NCI-H522 lung, 25.4%; with A549/ATCC NSCLC, 41.5%. In addition, the growth in the assay with 786-0 renal was 55.4%; in the assay with COLO 205 colon it was 32.4%.
As for `COc1ccc(Cl)cc1Nc1nc(C(F)(F)F)ccc1C(=O)N/N=C/c1ccc(Cl)cc1`, the growth in the assay with NCI-H226 lung is 52.1%; in the assay with HOP-62 NSCLC, 44.8%; in the assay on NCI-H460 lung, 26.9%; in the assay on HOP-92 NSCLC, 25.7%; with NCI-H522 lung, 31.6%; with 786-0 renal, 13.6%. Besides, the growth with COLO 205 colon was 18%.
For the compound `CC(C)N(CCOc1cccc(-c2nc3sccn3c2-c2ccnc(S(C)(=O)=O)n2)c1)C(C)C`, the growth is 67.5% in the assay on NCI-H226 lung; 103% in the assay with HOP-62 NSCLC; 94.7% in the assay on NCI-H460 lung; 43.5% in the assay on HOP-92 NSCLC; 82% in the assay with NCI-H522 lung; 104% with A549/ATCC NSCLC. Besides, the growth was 97.3% in the assay on 786-0 renal and 97.6% in the assay with COLO 205 colon.
With `NS(=O)(=O)Oc1ccc(-c2ccc3sccc3c2)cc1`, the growth in the assay on NCI-H226 lung was 88.1%; with HOP-62 NSCLC, 104%; in the assay on NCI-H460 lung it was 103%; in the assay with HOP-92 NSCLC, 104%; with NCI-H522 lung, 87.1%; in the assay on A549/ATCC NSCLC, 98.3%. Besides, the growth was 106% with 786-0 renal and 114% with COLO 205 colon.
Take `CN(C)CCCSc1ccccc1NC1=C(Cl)C(=O)C(Nc2ccccc2SCCCN(C)C)=C(Cl)C1=O`: the growth in the assay with NCI-H226 lung is 93.5%; in the assay with NCI-H460 lung it was 103%; with HOP-92 NSCLC, 79%; in the assay with NCI-H522 lung, -78.2% (active); in the assay with A549/ATCC NSCLC, 101%; with 786-0 renal it was 42.9%. Moreover, the growth in the assay with COLO 205 colon was 17.9%.
As to `O=[N+]([O-])c1ccc2ncccc2c1Cl`, the growth with NCI-H226 lung is 109%; in the assay on HOP-62 NSCLC, 44.5%; in the assay on NCI-H460 lung, 93.1%; in the assay on HOP-92 NSCLC it was 99%; in the assay with NCI-H522 lung, 41.3%; in the assay with A549/ATCC NSCLC, 99.9%. In addition, the growth in the assay with 786-0 renal is 63.5%; with COLO 205 colon, -69.2% (active).
With `O=C(NCCCNS(=O)(=O)c1ccc(Cl)cc1)Nc1ccc(-n2cc(-c3ccncc3)c(-c3ccc(Cl)c(O)c3)n2)cc1`, the growth in the assay with NCI-H226 lung was 41%; in the assay on HOP-62 NSCLC, 76.4%; in the assay with NCI-H460 lung, 13.7%; with HOP-92 NSCLC, 37.3%; with NCI-H522 lung, 40.6%; in the assay on A549/ATCC NSCLC, 28.4%. In addition, the growth in the assay on 786-0 renal is 1.59% (active); in the assay with COLO 205 colon, 16.4%.
For the compound `Cc1n[nH]c(C)c1N=Nc1cccc2c1C(=O)c1ccccc1C2=O`, the growth in the assay with NCI-H226 lung is 87.4%; in the assay with HOP-62 NSCLC, 96.9%; in the assay on NCI-H460 lung, 96.5%; in the assay on HOP-92 NSCLC it was 92.6%; in the assay on NCI-H522 lung, 86.7%; in the assay with A549/ATCC NSCLC it was 105%. For the same compound, the results for the growth in the assay with 786-0 renal and with COLO 205 colon were 101% and 104%, respectively.
As to `COc1ccc(-c2cc(-c3ccc(Cl)cc3)nc(SCCCC(=O)NO)n2)cc1OC`, the growth was -5.3% (active) in the assay on NCI-H226 lung; 2.14% (active) with HOP-62 NSCLC; -17.7% (active) in the assay on NCI-H460 lung; -0.324% (active) with HOP-92 NSCLC; -5.35% (active) in the assay with NCI-H522 lung; 8.3% (active) with A549/ATCC NSCLC. Besides, the growth with 786-0 renal is 4.57% (active); in the assay on COLO 205 colon, 6.86% (active).
Consider `COc1cc(-c2csc(NC(=O)Nc3ccc(Cl)c(C(F)(F)F)c3)n2)cc(OC)c1OC`, for which the growth in the assay with NCI-H226 lung is -6.43% (active); with HOP-62 NSCLC it was -23.8% (active); in the assay on NCI-H460 lung, 2.24% (active); in the assay with HOP-92 NSCLC it was -35.4% (active); with NCI-H522 lung, -25.4% (active); in the assay on A549/ATCC NSCLC, 0.191% (active). Also, the growth in the assay with 786-0 renal was -12.4% (active); in the assay with COLO 205 colon, -58.1% (active).
